# High-throughput results: PubChem, National Center for Advancing Translational Sciences (NCATS)
# miR-21 reporter: qHTS Assay for Modulators of miRNAs and/orActivators of miR-21 | HeLa miR-21 FLuc reporter, luciferase, 48 h | Potency, µM (highest dose often 38.3 µM), inactives show at the highest dose activity change, positive = activation, hits mostly activators | 340,000 tested, under 10 active;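 also: % of control where 0% means no effect; miR-21 action dims this reporter so a rising signal means less miR-21 action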
#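 HeLa miR-21-FLuc reporter line, endogenous miR-21; 2000 cells/well in DMEM/10% FBS; compound titration up to ~40uM final, 48 h, 37 degree Celsius; luciferase detection reagent, 15 min lysis, CCD luminescence.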
# Chronic BCR inh: qHTS Assay to Find Inhibitors of Chronic Active B-Cell Receptor Signaling | ABC-DLBCL IkBa-CBG/CBR reporter, luminescence ratio, 4 h | AID 493014, 2011 | 0.05% of 340,000 active | Potency, µM (highest dose often 46.1 µM), for the others: at the highest dose activity change, negative = inhibition, usual class: inhibitors; active = well fitted inhibition curve with a large enough effect in the signal ratio, with a control signal flat, not every such curve was filed as active; inconclusive = small, poorly fitted or top-dose-only effect, or effect the other way, or a change in a side signal; the % refers to the signal ratio;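 also: potency is read from the fitted curve at half-maximal effect; plate controls were basal doxycycline-induced cells for no effect and cells given 10 µM MG132 for full effect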
#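 Concentration-response series (up to 46 uM) were applied to TMD8 dual-reporter cells for 4 h at 37C with doxycycline. Green/red ratio, after filter-overlap correction, defined %Activity; red signal alone was normalised to basal cells and zero luminescence.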
# PKM2 activator: qHTS Assay for Activators of Human Muscle isoform 2 Pyruvate Kinase; 0.34% of 260,000 active; AID 1631, 2009; purified PKM2, Kinase-Glo ATP luminescence, activation; response scale: 0% is enzyme alone, no compound; Potency, µM (series often up to 57.5 µM), for inactives: at the highest dose activation, actives largely listed as activators; also: potency is read from the fitted curve at half-maximal effect; % is scaled to controls: 0 for no effect and ±100 for the full control effect; nearly all actives have a fitted effect of over 55% in size
# Target sequence (P14618 whole entry, looked up, canonical isoform): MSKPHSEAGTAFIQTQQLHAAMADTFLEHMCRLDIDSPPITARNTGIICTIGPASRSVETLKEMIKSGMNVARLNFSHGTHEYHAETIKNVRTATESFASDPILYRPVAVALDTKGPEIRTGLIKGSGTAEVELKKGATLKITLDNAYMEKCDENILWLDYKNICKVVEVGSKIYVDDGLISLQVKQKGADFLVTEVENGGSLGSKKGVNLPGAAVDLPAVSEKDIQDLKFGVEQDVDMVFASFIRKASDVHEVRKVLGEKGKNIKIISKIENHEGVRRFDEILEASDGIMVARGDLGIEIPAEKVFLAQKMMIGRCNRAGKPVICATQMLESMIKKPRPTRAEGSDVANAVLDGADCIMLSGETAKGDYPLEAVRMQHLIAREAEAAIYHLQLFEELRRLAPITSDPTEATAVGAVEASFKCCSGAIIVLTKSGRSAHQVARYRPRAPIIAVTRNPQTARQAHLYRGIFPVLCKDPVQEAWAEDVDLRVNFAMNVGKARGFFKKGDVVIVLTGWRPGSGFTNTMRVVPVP
#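 Kinase-Glo luminescence reports ATP generated from ADP (0.1 mM) and PEP (0.5 mM) by purified hPK-M2 after 1 h at room temperature, pH 7.2 imidazole buffer; intermediate enzyme activity allows detecting inhibitors and activators.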
# Pin1 inhibitor: qHTS Assay to Find Inhibitors of Pin1; Pin1 FP peptide displacement, HiFluor488, 10 min; Potency, µM (top dose mostly 115 µM), for the others: at the highest dose activity, negative = inhibition, usual class: inhibitors; 0.009% of 390,000 active; AID 504891, 2011; active = well fitted inhibition curve with a large enough effect in the polarisation, with a control signal flat, not every such curve was filed as active; inconclusive = small, poorly fitted or top-dose-only effect, or effect the other way, or a change in a side signal; inactive = no such curve, though single readings can be large or run the other way; the % refers to the polarisation; also: potency is read from the fitted curve at half-maximal effect; % is scaled to controls: 0 for no effect and ±100 for the full control effect
# B2AR arrestin: qHTS assay of beta-arrestin-biased ligands of beta2-adrenergic receptor; Beta-2 adrenergic receptor (Homo sapiens), P07550; beta-arrestin recruitment to beta2AR, cell-based reporter; Potency, µM (series often up to 46.1 µM), for the others: top-dose activation, most hits filed as activators; 0.02% of 330,000 active;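 also: potency is read from the fitted curve at half-maximal effect; 0% = DMSO controls and full agonism = EC100 isoproterenol or metaproterenol; nearly all actives have a fitted effect of over 65% in size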
# PINK1 expr mod: A Quantitative High throughput Screen to Identify Chemical Modulators of PINK1 Expression; PINK1 immunofluorescence, high-content cytometry, 24 h; Potency, µM (doses to about 76.6 µM), without a hit: at the top dose activation (PINK1 increase), most hits filed as activators; 0.2% of 410,000 active; active = well fitted activation curve with a large enough effect; inconclusive = small, poorly fitted or top-dose-only effect; cell line not stated here; also: potency is read from the fitted curve at half-maximal effect; % of control where 0% means no effect; nearly all actives have a fitted effect of over 65% in size
#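 PINK1 protein level read as immunofluorescence by microplate cytometer in a fixed, stained stable cell line after 24 h exposure to five compound concentrations, with CCCP as control.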
# HeLa viability: Secondary assay for Activators of Human Pyruvate Kinase M2 isoform - Cell Titer Glo cytotoxicity assay; shares compounds with PKM2 activator; HeLa viability, CellTiter-Glo ATP luminescence, 24 h; activity change, negative = cytotoxicity, % at 57.5 µM; 230 tested, under 10 active; AID 1898, 2009; also: % of control where 0% means no effect
# Numbers without * were called inactive; ? = inconclusive; . = no result given; [ ] = dose if it differs, or a comment. The list is not random: actives were taken first. Their share in the collection is about 0.46%. Unless noted, calls follow the shape of the dose curve; as a rule, active = well fitted curve in the direction sought with a large enough effect; inconclusive = small, poorly fitted or top-dose-only effect, or another doubt; inactive = no such curve, though single readings can be large; an effect the other way counts as inactive or inconclusive.
SMILES,miR-21 reporter,Chronic BCR inh,PKM2 activator,Pin1 inhibitor,B2AR arrestin,PINK1 expr mod,HeLa viability
Cc1cc2c(s1)c1c(n2C)C(=O)N(Cc2ccccc2F)C1,.,?,.,.,-1%,.,13[23.3 µM]
CC(=O)c1ccc(F)c(-c2cc(C)cc3c2OC(CNC(=O)Cc2ccc4c(c2)OCO4)C3)c1 (configuration not stated),.,.,.,.,.,1%,.
Cn1c(=O)[nH]c(=O)c2c1nc(SCC(=O)Nc1ccccc1)n2Cc1ccccc1,-9%,?,1.6µM*,-2%,0%,0%,?
Cc1ccccc1NS(=O)(=O)c1ccc2c(c1)n(C)c(=O)n2C,-3%,-13%,2.5µM*,0%,-1%,2%,3
COc1ccc2[nH]c(=O)c(-c3noc(-c4ccccc4)n3)cc2c1,-37%,5%,11µM*,?,0%,3%,-27
COc1cc(=O)n2c(c1C(=O)NC(C)c1ccco1)CCN(Cc1cc(C)ccc1C)CC2 (configuration not stated),.,.,.,.,.,-1%,.
O=C(Cc1cccs1)N1CCCC(c2nc3c(nnn3Cc3cccc(Cl)c3)c(=O)[nH]2)C1 (configuration not stated),-5%,-10%,16µM*,-3%,0%,2%[38.3 µM],-12
Cn1c(SCc2ccccc2)nnc1C1CCCN(Cc2cccc3ncccc23)C1 (configuration not stated),.,.,.,.,.,0%,.
CC(=O)NC1CCN(c2nc(-c3ccc(Br)cc3)cs2)CC1,.,.,.,0%,.,.,.
CC(O)c1nc2ccccc2n1Cc1nnc(-c2ccc(Cl)cc2)o1 (configuration not stated),-40%,?,7.9µM*,2%,0%,1%,0
C[C@@H]1CN(S(=O)(=O)c2ccc3c(c2)OCCO3)CCN1S(=O)(=O)c1c(F)cccc1F,.,1%,.,7%,0%,0%,-2
CCN(CC)C(=O)N1CCN(S(=O)(=O)c2c(C)cc(C)cc2C)CC1,-5%,1%,0%,0%,0%,-3%,.
NC1CCN(c2nc(-c3ccc(Br)cc3)cs2)CC1,.,.,.,-16%,.,.,.
c1ccc2c(SCc3cn4ccccc4n3)nncc2c1,-64%,?,4.5µM*,-3%,0%,0%,-13
Cn1c2ccccc2c2nnc(SC3CCOC3=O)nc21 (configuration not stated),2%,0%,14µM*,-2%,0%,8%,2
Cc1cc2cc(C#N)c(SCC(=O)Nc3nonc3C)nc2cc1C,-22%,?,.,18%,-1%,?,.
COc1cc(C2C3=C(CCCC3=O)Nc3c2c(C)nn3-c2cccc(C)c2)cc(OC)c1O (configuration not stated),-8%,-8%,7.1µM*,0%,0%,0%,?
Cn1c(Cc2ccccc2)nnc1SCC(=O)N1CCOCC1,-1%,9%,-14%,8%,-1%,-1%,.
C[C@H]1CN(S(=O)(=O)c2c(F)cccc2F)CCN1S(=O)(=O)c1ccc2c(c1)OCCO2,.,-2%,.,20%,0%,1%,0
O=C1CN(S(=O)(=O)c2c(F)cccc2F)CCN1S(=O)(=O)c1ccc2c(c1)OCCO2,.,.,.,-3%,.,.,0
COc1cccc(S(=O)(=O)Nc2ccc(C(=O)N3CCN(C(=O)c4ccco4)CC3)cc2)c1,11%,7%,1.4µM*,7%,0%,2%[38.3 µM],-2
